ELG1 genotoxic – inducers of genotoxicity in HEK293T ELG1-luciferase cells | HEK293T ELG1-luciferase reporter, luminescence, 16 h | Potency, µM (titrated, usually from 46 µM), most hits filed as activators | 330,000 tested, 1.3% active; also: nearly all actives have a fitted effect of over 60% in size
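Genotoxic stress is detected as increased luminescence from luciferase-tagged ELG1 in HEK293T cells, measured with ONE-Glo after a 16 hr treatment at 37 °C.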
SMN2 splice up – enhancers of SMN2 splice variant expression; HEK293 SMN2-luciferase splicing reporter, luminescence, 30-36 h; Potency, µM (highest dose often 46.1 µM), hits mostly activators; 210,000 tested, 2.8% active; AID 1458; also: nearly all actives have a fitted effect of over 55% in size
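qHTS luciferase splicing reporter: luminescence rises when SMN2 exon 7 is included in transfected HEK293 cells. Compound exposure lasted 30-36 h at 37C, with 4.5 mM final sodium butyrate as control, followed by a ONE-Glo read.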
NPC1 promoter act – NPC1 promoter activation; Huh7 NPC1 promoter luciferase reporter, 24 h; Potency, µM (titrated, usually from 9.22 µM), hits mostly activators; 320,000 tested, 2.4% active; also: nearly all actives have a fitted effect of over 60% in size
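Stably transfected Huh7 (NPC1 promoter→luciferase), 1500 cells/well in Opti-MEM + 10% FBS, 2 h settle, then compound 24 h at 37 °C. Luminescence after 10 min with Amplite reagent.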
Rab9 promoter act – activators of Rab9 promoter | Potency, µM (doses to about 9.22 µM), hits mostly activators | Huh7 Rab9 promoter-luciferase reporter, luminescence, 24 h | 320,000 tested, 2.8% active; also: nearly all actives have a fitted effect of over 60% in size
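Measured in stably transfected Huh7 cells bearing a Rab9 promoter–luciferase construct: 24 h compound treatment at 37 °C, followed by luminescence detection.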
FLuc modulator – inhibits or activates purified firefly luciferase, miR-21 counter-screen; Potency, µM (highest dose often 57.5 µM), most hits filed as inhibitors; AID 588342; 360,000 tested, 6.9% active; purified FLuc, Km substrates, luminescence inhibition; P08659; also: nearly all actives have a fitted effect of over 55% in size
Target sequence (P08659 whole entry, looked up): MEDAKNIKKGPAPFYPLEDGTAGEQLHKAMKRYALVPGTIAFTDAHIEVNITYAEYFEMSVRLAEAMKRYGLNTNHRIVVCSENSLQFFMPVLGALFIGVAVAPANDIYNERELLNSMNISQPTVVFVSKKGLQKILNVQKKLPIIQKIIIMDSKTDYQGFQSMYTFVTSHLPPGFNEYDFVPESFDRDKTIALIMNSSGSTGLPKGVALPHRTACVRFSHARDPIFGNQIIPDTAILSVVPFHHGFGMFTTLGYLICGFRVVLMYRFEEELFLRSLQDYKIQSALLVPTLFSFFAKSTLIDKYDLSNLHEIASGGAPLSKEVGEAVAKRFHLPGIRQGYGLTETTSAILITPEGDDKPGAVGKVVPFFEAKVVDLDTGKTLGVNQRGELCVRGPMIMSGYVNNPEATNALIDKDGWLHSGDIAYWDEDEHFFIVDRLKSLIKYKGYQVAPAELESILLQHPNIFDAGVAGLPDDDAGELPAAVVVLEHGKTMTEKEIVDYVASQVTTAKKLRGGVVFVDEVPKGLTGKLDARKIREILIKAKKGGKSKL
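Purified P. pyralis luciferase, 10 nM final, with Km-level 10 uM D-luciferin and 10 uM ATP in 50 mM Tris acetate pH 7.5, 10 mM Mg acetate, 0.01% Tween-20, 0.05% BSA; 6-point qHTS titration about 60 µM downward; luminescence read.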
A number is an active result; i = inactive; ? = inconclusive; nt = no result given. Compounds with a hit are over-represented: about 7.5% of the library has one in this group of screens. Calls follow the shape of the dose curve; as a rule, active = well fitted curve in the direction sought with a large enough effect; inconclusive = small, poorly fitted or top-dose-only effect, or another doubt; inactive = no such curve, though single readings can be large; an effect the other way counts as inactive or inconclusive.

SMILES	ELG1 genotoxic	SMN2 splice up	NPC1 promoter act	Rab9 promoter act	FLuc modulator
COc1ccc(NC(=O)CCCn2nc(C)c3c(C)n(-c4ccccc4)nc3c2=O)cc1	i	nt	i	i	i
Cc1nc(NC(=S)NC(=O)COc2ccccc2Cl)ccc1Br	i	i	i	i	i
COc1cccc(C(=O)Nc2ccc(-c3nc4ccc(C)cc4s3)cc2)c1OC	nt	nt	nt	nt	i
CCCNC(=O)C(Cc1ccc(C(F)(F)F)cc1)NC(=O)c1ccc2ccccc2n1 (stereo not given)	i	nt	i	i	i
COc1cccc(C(=O)Nc2ccccc2C(=O)OCc2cc(=O)n3c4c(sc3n2)CCCC4)c1	nt	nt	nt	nt	i
Cc1nnc(C)n1/N=C/c1ccc(-c2ccccc2Cl)o1	23.1µM	nt	i	i	i
CCc1ccc(C(=O)/C=C2\Sc3ccccc3NC2=O)cc1	i	nt	i	i	13.5µM
NC(=O)c1ccc(NC(=O)COC(=O)/C=C/c2ccc(Br)o2)cc1	i	nt	nt	nt	nt
Cc1ccc(NC(=O)n2ccc(-c3ccc(-n4ccnc4)cc3)n2)cc1	i	12.6µM	?	3.98µM	?
Nc1ccc(O)cc1C(=O)OCC(=O)C12CC3CC(CC(C3)C1)C2	i	i	i	i	15µM
CN(C)c1ccc(N/C=C/C(=O)C(C)(C)C)cc1	?	i	i	i	5.4µM
CC(OC(=O)CNC(=O)c1ccccc1F)C(=O)Nc1nc(-c2ccccc2)cs1 (stereo not given)	?	13µM	?	?	?
CCc1cccc(CC)c1NC(=O)COC(=O)CC1c2ccccc2CCN1S(=O)(=O)c1ccc(F)cc1 (stereo not given)	i	?	i	i	i
c1cnc2c(OCc3cn4cccnc4n3)cccc2c1	?	i	i	i	?
CCN1CCN(C(CNS(=O)(=O)c2ccc(C)cc2)c2cccnc2)CC1 (stereo not given)	i	nt	i	i	i
COc1ccc(N(CC(=O)N2CCc3ccccc3C2)S(=O)(=O)c2ccccc2)cc1	i	i	i	i	i
C(=N/Nc1nc(-c2ccccc2)cc(-c2ccccc2)n1)/c1cccnc1	i	2.5µM	i	i	2.7µM
CSc1nsc(SCC(=O)Nc2ccc3c(c2)OCCO3)n1	10µM	22µM	i	i	21µM
C/C(=N\NC(=O)C1CC1)c1cccc(NC(=O)c2cccc(Cl)c2)c1	i	i	i	i	?
COCCCNC(=O)c1ccc2c(c1)NC(=O)C(C(C)C)N2 (stereo not given)	nt	i	nt	nt	i
O=C(/C(=C/O)N=Nc1ccccc1Cl)c1ccccc1	i	i	i	i	21µM
CCOc1ccc(CNC(=O)c2ccc3c(c2)nc2n3CCOC2)cc1	nt	nt	nt	nt	i
C/C(=N\Nc1ccc(F)cc1F)c1ccccc1O	?	i	i	i	19µM
Cc1ccc(-n2c(C)cc(C(=O)CSc3nncs3)c2C)cc1	?	i	1µM	0.501µM	3.01µM
CCc1cc(=O)oc2c(C)c(OCC(=O)Nc3ccc(S(=O)(=O)N(CC)CC)cc3)ccc12	nt	i	nt	nt	i
SMILES	ELG1 genotoxic	SMN2 splice up	NPC1 promoter act	Rab9 promoter act	FLuc modulator
COc1ccc(NS(=O)(=O)c2ccc(Cl)c(C(=O)O)c2)cc1S(=O)(=O)N1CCCCC1	i	i	i	i	?
COc1ccc(C(=O)N/N=C(\C)CC(=O)Nc2ccc3ccccc3c2)c(OC)c1	i	nt	i	i	i
CN(C)C(CNc1ncnc2sccc12)c1ccccc1 (stereo not given)	i	i	i	i	i
CCOc1nc(-c2ccc(OC)cc2)ccc1-c1noc(-c2ccncc2)n1	i	i	i	i	i
O=C(Nc1cc2c3c(c1)CC(=O)N3CCC2)c1ccc(Cl)cc1	?	nt	i	i	15µM
Cc1cccc(C(=O)Nc2ccc(O)cc2C(=O)O)c1	i	i	i	i	21µM
O=[N+]([O-])c1cccnc1N/N=C/c1ccccc1O	?	i	i	?	?
Cc1ccsc1/C=N/NC(=O)C(O)c1ccccc1 (stereo not given)	i	nt	i	i	i
COc1ccccc1NC(=O)CSc1nnc(-c2ccc(C)cc2)o1	?	2.5µM	1.6µM	1.3µM	i
Cc1ccc(N/N=C(\C#N)C(=O)c2ccsc2)cc1	i	nt	i	i	?
CCOc1ccc(C(=O)Nc2ccccc2CC)cc1[N+](=O)[O-]	i	i	i	i	i
COc1ccccc1OCCSc1nc2ccccc2n1CCC(=O)O	i	nt	i	i	27µM

From PubChem
